Test [1] in a line: small molecules captured by biotinylated probe aFSTL3 – biochemical, small-molecule microarray, fluorescence 635/667, stem cell growth factor project, primary screen (AID 1064).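 Note: measures binding of the biotinylated anti-FSTL3 antibody to printed compounds.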 The note with it: higher = more signal.
Test [2] can be described thus: binders from COS7 lysate, DM2A8 probe, primary screen, torsin A project, cell lysate, small-molecule microarray, fluorescence 635/667 (AID 1065). The note with it: higher = more signal, COS7 lysate expressing mutant human TOR1A.
The nature of test [3]: small molecules captured by biotinylated probe aFGF2 – biochemical, small-molecule microarray, fluorescence 635/667, stem cell growth factor project, primary screen (AID 1067).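 Note: measures binding of biotinylated aFGF2 protein to printed compounds on slides; z-score merges feature fluorescence and signal-to-noise across triplicate slides.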 Particulars: higher = more signal.
Test [4] is described as follows: small molecules captured by biotinylated probe aFGF10 – biochemical, small-molecule microarray, fluorescence 635/667, stem cell growth factor project, primary screen (AID 1071).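 Note: score merges 667 nm spot intensity and signal to noise from triplicate slides.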 Particulars: higher = more signal.
The target of test [5] is Neurogenic locus notch homolog protein 2 (Homo sapiens) (UniProt Q04721). The test is described as follows: small molecules binding Notch2 protein – biochemical, small-molecule microarray, 635 nm fluorescence, stem cell growth factors, primary screen (AID 1073). The note with it: higher = more signal.
Chain of Neurogenic locus notch homolog protein 2 (Homo sapiens) (Q04721 whole entry, looked up, canonical isoform): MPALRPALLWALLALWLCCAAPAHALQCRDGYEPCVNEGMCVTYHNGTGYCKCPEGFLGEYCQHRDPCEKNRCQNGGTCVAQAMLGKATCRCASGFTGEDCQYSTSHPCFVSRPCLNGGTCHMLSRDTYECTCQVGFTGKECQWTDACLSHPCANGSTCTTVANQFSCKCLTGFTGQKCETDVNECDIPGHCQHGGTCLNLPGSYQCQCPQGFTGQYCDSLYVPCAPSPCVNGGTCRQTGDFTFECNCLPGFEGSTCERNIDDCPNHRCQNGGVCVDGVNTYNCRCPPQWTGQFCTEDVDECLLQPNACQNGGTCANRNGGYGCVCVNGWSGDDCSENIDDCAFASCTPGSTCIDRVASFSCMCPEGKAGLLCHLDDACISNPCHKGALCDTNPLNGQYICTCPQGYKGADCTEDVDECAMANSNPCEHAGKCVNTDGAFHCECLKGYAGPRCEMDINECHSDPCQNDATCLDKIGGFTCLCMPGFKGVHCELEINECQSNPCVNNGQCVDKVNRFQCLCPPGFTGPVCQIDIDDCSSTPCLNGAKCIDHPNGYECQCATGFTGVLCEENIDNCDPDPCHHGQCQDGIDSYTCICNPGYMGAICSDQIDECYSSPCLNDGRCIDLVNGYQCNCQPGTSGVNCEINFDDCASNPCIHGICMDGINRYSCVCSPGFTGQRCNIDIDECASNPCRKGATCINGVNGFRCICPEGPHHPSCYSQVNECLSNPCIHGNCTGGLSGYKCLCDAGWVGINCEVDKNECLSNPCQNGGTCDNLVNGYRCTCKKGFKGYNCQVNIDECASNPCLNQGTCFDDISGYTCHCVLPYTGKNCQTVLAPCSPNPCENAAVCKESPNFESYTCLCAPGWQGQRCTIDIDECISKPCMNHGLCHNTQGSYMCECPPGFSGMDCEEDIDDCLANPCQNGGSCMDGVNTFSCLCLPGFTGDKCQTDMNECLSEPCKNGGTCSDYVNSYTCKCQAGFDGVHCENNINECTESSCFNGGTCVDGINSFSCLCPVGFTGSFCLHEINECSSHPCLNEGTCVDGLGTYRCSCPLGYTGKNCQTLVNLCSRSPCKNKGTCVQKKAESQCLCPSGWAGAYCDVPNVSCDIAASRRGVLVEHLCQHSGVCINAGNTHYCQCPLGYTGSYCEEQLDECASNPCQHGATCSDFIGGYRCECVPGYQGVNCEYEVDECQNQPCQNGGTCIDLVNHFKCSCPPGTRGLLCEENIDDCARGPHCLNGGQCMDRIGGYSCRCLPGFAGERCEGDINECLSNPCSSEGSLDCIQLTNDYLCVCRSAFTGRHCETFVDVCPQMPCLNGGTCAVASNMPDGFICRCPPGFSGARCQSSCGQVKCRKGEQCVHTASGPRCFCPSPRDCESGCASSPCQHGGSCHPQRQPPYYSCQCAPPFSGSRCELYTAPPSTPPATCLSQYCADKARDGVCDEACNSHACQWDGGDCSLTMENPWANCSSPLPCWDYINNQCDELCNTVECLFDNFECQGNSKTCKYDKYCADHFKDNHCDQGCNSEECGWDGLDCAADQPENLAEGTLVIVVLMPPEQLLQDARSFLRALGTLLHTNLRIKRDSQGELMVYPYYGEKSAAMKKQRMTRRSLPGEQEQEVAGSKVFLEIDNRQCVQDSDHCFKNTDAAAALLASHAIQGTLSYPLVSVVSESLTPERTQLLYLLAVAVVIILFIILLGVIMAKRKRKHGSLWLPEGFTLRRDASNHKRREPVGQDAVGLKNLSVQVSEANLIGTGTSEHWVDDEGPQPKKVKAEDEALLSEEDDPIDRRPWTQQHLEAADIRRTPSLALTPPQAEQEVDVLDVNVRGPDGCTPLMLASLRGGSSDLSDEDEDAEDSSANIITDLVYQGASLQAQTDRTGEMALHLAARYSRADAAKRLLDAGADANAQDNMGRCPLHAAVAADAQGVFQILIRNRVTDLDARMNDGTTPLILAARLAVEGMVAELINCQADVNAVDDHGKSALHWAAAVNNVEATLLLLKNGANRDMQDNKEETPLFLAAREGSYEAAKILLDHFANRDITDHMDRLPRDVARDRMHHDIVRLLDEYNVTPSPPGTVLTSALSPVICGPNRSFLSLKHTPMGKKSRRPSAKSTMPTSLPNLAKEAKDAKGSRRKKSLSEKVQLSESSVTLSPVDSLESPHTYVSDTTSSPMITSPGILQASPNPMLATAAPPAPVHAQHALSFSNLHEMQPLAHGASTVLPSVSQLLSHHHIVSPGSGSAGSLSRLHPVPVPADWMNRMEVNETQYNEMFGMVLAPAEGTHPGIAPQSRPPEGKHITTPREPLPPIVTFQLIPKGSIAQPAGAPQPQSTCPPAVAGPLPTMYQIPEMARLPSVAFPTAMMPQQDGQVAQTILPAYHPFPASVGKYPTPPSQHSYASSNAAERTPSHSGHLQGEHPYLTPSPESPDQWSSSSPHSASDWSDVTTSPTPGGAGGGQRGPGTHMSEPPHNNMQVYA
Test [6] has as its target Pro-neuregulin-1, membrane-bound isoform (Homo sapiens) (UniProt Q02297). The test is described as follows: small molecules binding neuregulin-1 protein – biochemical, small-molecule microarray, fluorescence 635/667, psychiatric disease protein project, primary screen (AID 1075).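 Note: score combines 667 nm spot fluorescence with signal to noise.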 The note with it: NRG1 binding, 635 nm fluorescence, higher = more signal.
In test [7] the test system is Neuregulin-1 EGF-like domain. The experiment in a line: small molecules binding NRG1 EGF domain – biochemical, small-molecule microarray, 635 nm fluorescence, primary screen (AID 1081).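 Note: binding of the protein to compounds printed on small-molecule microarray slides.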 Particulars: higher = more signal.
Test [8] is described as follows: FRG1 expression reporter modulators in myotubes – cell-based, C2C12 myotubes, firefly/Renilla luciferase, luminescence, FRG1 inhibition for FSHD, primary screen (AID 1084). Particulars: FRG1 promoter luciferase, higher = more signal, called active from +8 up or from −8 down.
Test [9] in a line: small molecules captured by biotinylated probe aFST – biochemical, small-molecule microarray, fluorescence 635/667, stem cell growth factor project, primary screen (AID 1086).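 Note: score merges 667 nm fluorescence with signal-to-noise of each printed compound spot.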 Particulars: higher = more signal.
The nature of test [10]: binders of probe aHhip on microarray, primary screen, stem cell growth factor project, biochemical, small-molecule microarray, fluorescence 635/667 (AID 1087).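 Note: score merges spot fluorescence at 667nm with spot signal to noise ratio.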 The note with it: higher = more signal.
Test [11] relates to PRMT1 (protein arginine N-methyltransferase 1). The experiment in a line: small molecules binding arginine methyltransferase PRMT1 – biochemical, small-molecule microarray, 635 nm fluorescence, primary screen (AID 1088).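 Note: binding of Prmt1 protein to compounds spotted on small-molecule microarray slides.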 Particulars: higher = more signal.
Test [12] can be described thus: growth effects on S. cerevisiae YJM789 – YJM789 clinical isolate, OD600, 24 h, basal, primary screen (AID 1089).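 Note: growth of clinical yeast isolate S. cerevisiae YJM 789 seeded 1000 cells per well; test concentration not given here.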 Particulars: higher = more signal, called active from +8 up or from −8 down.
Test [13] can be described thus: S. pombe growth modifiers, basal conditions – strain 972, OD600, 24 h, no modulator, primary screen (AID 1090).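 Note: basal condition with compound alone and no growth modifier present; test concentration not given here.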 The note with it: S. pombe 972 growth, higher = more signal, called active from +8 up or from −8 down.
Test [14] is described as follows: budding yeast growth modifiers under rapamycin – strain BY4716, OD600, 96 h, primary screen (AID 1091). Note: test concentration not given here. The note with it: S. cerevisiae BY4716 + rapamycin, higher = more signal, called active from +8 up or from −8 down.
Test [15] addresses Torsin-1A-interacting protein 2 (Homo sapiens) (UniProt Q8NFQ8). The experiment in a line: small molecules binding lysate-expressed LULL1 – cell lysate, human LULL1 lysate, 635/667 nm fluorescence, primary screen (AID 1092).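 Note: probe is lysate of COS7 cells overexpressing human LULL1; score merges per-feature 667 nm fluorescence with signal-to-noise.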 The note with it: small-molecule microarray, hLULL1 lysate binding, 635 nm fluorescence; higher = more signal.
Test [16] in a line: optical density change of DRC41 E. coli – strain DRC41, OD650, 24 h, E. coli filamentation project, primary screen (AID 1093).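 Note: MC1000 strain lacking acrAB efflux and sulA so SOS filamentation is blocked; test concentration not given here.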 The note with it: E. coli DRC41 growth, higher = more signal, called active from +8 up or from −8 down.
A short description of test [17]: probe aLefty2 binding to arrayed compounds – biochemical, biotinylated probe, 635/667 nm fluorescence, primary screen (AID 1094).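 Note: score merges spot fluorescence near 667 nm with spot signal-to-noise ratio.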 Particulars: small-molecule microarray, higher = more signal.
In test [18] the test system is Noggin (protein binding on small-molecule microarray). The test is described as follows: small molecules binding Noggin protein – biochemical, 635/667 nm fluorescence, primary screen (AID 1095).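 Note: score merges 667 nm feature fluorescence with signal to noise over triplicate slides.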 The note with it: 635 nm fluorescence, higher = more signal.
Test [19] addresses Neurogenic locus notch homolog protein 3 (Homo sapiens) (UniProt Q9UM47). The test is described as follows: small molecules binding NOTCH3 protein – biochemical, 635/667 nm fluorescence, primary screen (AID 1096). The note with it: small-molecule microarray, 635 nm fluorescence, higher = more signal.
The nature of test [20]: probe aEGFR binding to arrayed compounds – biochemical, biotinylated probe, 635/667 nm fluorescence, primary screen (AID 1097).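 Note: probe is a biotinylated anti-EGFR antibody binding compounds printed on slides; score combines fluorescence near 667 nm and signal to noise of each spot.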 Particulars: small-molecule microarray, higher = more signal.

The record followed here is PubChem BioAssay.

Active and inactive are the calls of the source.

Chain of Pro-neuregulin-1, membrane-bound isoform (Homo sapiens) (Q02297 whole entry, looked up, the tested form may be a part, canonical isoform): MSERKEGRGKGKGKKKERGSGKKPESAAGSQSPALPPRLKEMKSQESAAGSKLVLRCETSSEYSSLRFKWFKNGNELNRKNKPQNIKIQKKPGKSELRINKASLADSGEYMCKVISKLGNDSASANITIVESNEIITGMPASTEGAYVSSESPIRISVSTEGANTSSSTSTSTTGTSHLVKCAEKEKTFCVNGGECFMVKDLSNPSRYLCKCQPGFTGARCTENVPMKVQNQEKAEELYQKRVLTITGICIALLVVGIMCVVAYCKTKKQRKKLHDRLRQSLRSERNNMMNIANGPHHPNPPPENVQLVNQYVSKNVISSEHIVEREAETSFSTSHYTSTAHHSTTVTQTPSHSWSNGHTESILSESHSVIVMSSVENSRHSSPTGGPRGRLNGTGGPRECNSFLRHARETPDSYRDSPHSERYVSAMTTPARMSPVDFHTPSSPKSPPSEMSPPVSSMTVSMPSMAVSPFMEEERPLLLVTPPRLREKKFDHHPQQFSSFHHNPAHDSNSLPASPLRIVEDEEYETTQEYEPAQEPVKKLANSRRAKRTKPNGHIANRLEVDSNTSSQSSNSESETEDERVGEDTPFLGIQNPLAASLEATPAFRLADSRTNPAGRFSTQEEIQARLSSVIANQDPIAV
Chain of Torsin-1A-interacting protein 2 (Homo sapiens) (Q8NFQ8 whole entry, looked up): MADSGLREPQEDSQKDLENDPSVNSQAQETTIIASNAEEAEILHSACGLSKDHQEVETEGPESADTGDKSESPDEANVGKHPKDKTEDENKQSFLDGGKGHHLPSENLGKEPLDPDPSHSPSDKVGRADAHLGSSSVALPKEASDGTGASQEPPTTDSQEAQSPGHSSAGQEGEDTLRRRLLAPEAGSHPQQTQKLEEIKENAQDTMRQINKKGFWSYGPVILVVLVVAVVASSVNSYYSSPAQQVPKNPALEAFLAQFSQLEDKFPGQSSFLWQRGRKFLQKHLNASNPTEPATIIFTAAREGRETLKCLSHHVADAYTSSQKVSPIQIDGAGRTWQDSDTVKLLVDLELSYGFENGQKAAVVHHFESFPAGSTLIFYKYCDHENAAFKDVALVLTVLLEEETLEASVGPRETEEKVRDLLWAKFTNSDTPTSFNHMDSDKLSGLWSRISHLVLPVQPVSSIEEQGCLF

Regarding `O=C(NCc1ccccc1)[C@@H]1c2ccccc2C(=O)N(C2CCCCC2)[C@H]1c1ccc(CO)cc1`, the composite z-score is -1.15 in [1]; 0.149 in test [2]; -0.0407 in test [3]; 0.57 in [4]; -0.287 in test [5]; 1.68 in test [6]. The composite z-score in test [7] was 1.38; in test [9], -0.309; in test [10], -0.283; in [11], 1.47; in test [15], 2.53; in test [17], -0.322. Moreover, the figures for the composite z-score in [18], in test [19] and in [20] were 1.41, 1.03 and -0.352, respectively. Further, the z-score in [8] is -1.48 (inactive); in test [12], -0.406 (inactive); in [13], -0.577 (inactive); in [14] it was 0.39 (inactive); in test [16], -0.175 (inactive).
With `C=CCC(OC(C)=O)[C@@H]1[C@@H](N(Cc2ccc(-c3cccc(C(F)(F)F)c3)o2)C(=O)Cc2ccc(OC)cc2)c2cc(OCCCO)ccc2N1C(=O)Cc1ccc(OC)cc1` (stereo not given in full), the composite z-score is -0.0741 in [1]; 0.185 in test [2]; -0.0739 in test [3]; -0.118 in test [4]; -0.17 in test [5]; 0.783 in [6]. Moreover, the composite z-score in [7] was -0.92; in test [9], -0.239; in [10], -0.16; in test [11], -0.0091; in [15], -0.106; in [17] it was -0.107. Besides, the composite z-score in test [18] is -0.239; in test [19], -0.869; in test [20] it was -0.178. Moreover, the z-score in test [8] was 0.0712 (inactive); in test [12], -0.816 (inactive); in test [13] it was -0.566 (inactive); in [14], -0.918 (inactive); in test [16], 1.48 (inactive).
For `O=C1c2ccccc2[C@](Cc2ccccc2I)(C(=O)O)[C@H](c2ccc(CO)cc2)N1Cc1ccccc1C(F)(F)F`, the composite z-score in [1] was -0.897; in test [2], 0.17; in test [3], -0.21; in test [4], -0.278; in test [5], 0.304; in test [6], 1.62. For the same compound, the composite z-score in [7] was 1.26; in test [9] it was -0.0423; in [10], -0.312; in test [11], 1.12; in [15], 3.14; in test [17] it was -0.243. Also, the composite z-score in test [18] was 0.033; in test [19], 0.263; in [20], -0.379. Further, the z-score in test [8] was -0.524 (inactive); in [12], 0.817 (inactive); in test [13], 0.0662 (inactive); in test [14] it was 0.0262 (inactive); in [16], -0.255 (inactive).
For `[N-]=[N+]=NCc1ccccc1[C@@H]1OC(c2ccc(OCCCO)cc2)=N[C@]1(Cc1ccccc1)C(=O)O`, the composite z-score in test [1] was determined as 0.221; in test [2], 0.163; in test [3], 0.0909; in test [4], 1.04; in test [5] it was 0.526; in [6] it was 1.57. In addition, the composite z-score was 1.25 in test [7]; 0.461 in [9]; -0.0581 in [10]; 1.54 in test [11]; 3.2 in test [15]; 0.0769 in [17]. The composite z-score in [18] is -0.0061; in test [19] it was 0.315; in test [20] it was 0.271. Moreover, the z-score is 2.29 (inactive) in [8]; 0.452 (inactive) in test [12]; -1.11 (inactive) in [13]; -0.486 (inactive) in test [14]; 0.652 (inactive) in [16].
Turning to `O=C(NCC(O)CO)[C@@]1(Cc2ccccc2)N=C(c2ccc(OCCCO)cc2)O[C@H]1c1ccccc1` (stereo not given in full), the composite z-score in test [1] is 1.32; in test [2], 0.691; in test [3], 0.16; in test [4], 0.36; in test [5], -0.0617; in test [6], 1.39. Moreover, the composite z-score in test [7] turned out to be 1.26; in test [9], 1.08; in test [10], 0.415; in test [11], 0.814; in test [15], 3.57; in test [17], 0.491. The composite z-score in test [18] is 0.431; in test [19] it was -0.376; in [20], 0.298. Besides, the z-score in test [8] is -1.89 (inactive); in test [12] it was -0.738 (inactive); in [13] it was -0.456 (inactive); in test [14], -1.26 (inactive); in [16], 1.62 (inactive).
